Hits are enriched below; roughly 5.3% of the tested compounds scored in any of these assays.
TDP1 block = TDP1 (human) enzyme inhibition; Q9NUW8; recombinant TDP1, AlphaScreen DNA substrate cleavage; Potency, µM (titrated, usually from 130 µM), for inactives: at the top dose activity change, negative = inhibition, usual class: inhibitors; 350,000 compounds, 0.28% hits; note: potency is the fitted concentration of half-maximal effect; % is set by controls: 0 for no effect and ±100 for the full control effect; nearly all actives have a fitted effect of over 40% in size
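Steps: enzyme plus compound, 15 min RT; add biotin/phosphotyrosine-FITC oligonucleotide (15 nM final), react 5 min; add donor/acceptor beads (10 ug/ml final), 10 min; read AlphaScreen. Tdp1 at 1 nM final.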
BAZ2B block = blocks human BAZ2B; 360,000 compounds, 4.4% hits; AlphaScreen BAZ2B-H3K14Ac peptide displacement; Potency, µM (series often up to 114 µM), without a hit: at the top dose activity change, negative = inhibition, actives largely listed as inhibitors; note: potency is the fitted concentration of half-maximal effect; % is set by controls: 0 for no effect and ±100 for the full control effect; nearly all actives have a fitted effect of over 60% in size
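BAZ2B (50 nM) with biotin-H3(5-23)K14Ac peptide (50 nM) in PBS pH 7.4, 0.01% Tween-20, preformed 30 min, then compound 30 min at room temperature; top concentration 110uM. AlphaScreen streptavidin donor/nickel chelate acceptor beads (10 ug/mL final), 20 min dark, signal read.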
JMJD2A Tudor inh = inhibitors of human JMJD2A Tudor domain; O75164; AlphaScreen JMJD2A-Tudor / H3K4me3 peptide binding; Potency, µM (series often up to 114 µM), inactives show at the highest dose activity change, negative = inhibition, actives largely listed as inhibitors; 390,000 compounds, 4.4% hits; AID 504339; note: potency is the fitted concentration of half-maximal effect; % is set by controls: 0 for no effect and ±100 for the full control effect; nearly all actives have a fitted effect of over 50% in size
Target sequence (O75164 whole entry, looked up, the tested form may be a part): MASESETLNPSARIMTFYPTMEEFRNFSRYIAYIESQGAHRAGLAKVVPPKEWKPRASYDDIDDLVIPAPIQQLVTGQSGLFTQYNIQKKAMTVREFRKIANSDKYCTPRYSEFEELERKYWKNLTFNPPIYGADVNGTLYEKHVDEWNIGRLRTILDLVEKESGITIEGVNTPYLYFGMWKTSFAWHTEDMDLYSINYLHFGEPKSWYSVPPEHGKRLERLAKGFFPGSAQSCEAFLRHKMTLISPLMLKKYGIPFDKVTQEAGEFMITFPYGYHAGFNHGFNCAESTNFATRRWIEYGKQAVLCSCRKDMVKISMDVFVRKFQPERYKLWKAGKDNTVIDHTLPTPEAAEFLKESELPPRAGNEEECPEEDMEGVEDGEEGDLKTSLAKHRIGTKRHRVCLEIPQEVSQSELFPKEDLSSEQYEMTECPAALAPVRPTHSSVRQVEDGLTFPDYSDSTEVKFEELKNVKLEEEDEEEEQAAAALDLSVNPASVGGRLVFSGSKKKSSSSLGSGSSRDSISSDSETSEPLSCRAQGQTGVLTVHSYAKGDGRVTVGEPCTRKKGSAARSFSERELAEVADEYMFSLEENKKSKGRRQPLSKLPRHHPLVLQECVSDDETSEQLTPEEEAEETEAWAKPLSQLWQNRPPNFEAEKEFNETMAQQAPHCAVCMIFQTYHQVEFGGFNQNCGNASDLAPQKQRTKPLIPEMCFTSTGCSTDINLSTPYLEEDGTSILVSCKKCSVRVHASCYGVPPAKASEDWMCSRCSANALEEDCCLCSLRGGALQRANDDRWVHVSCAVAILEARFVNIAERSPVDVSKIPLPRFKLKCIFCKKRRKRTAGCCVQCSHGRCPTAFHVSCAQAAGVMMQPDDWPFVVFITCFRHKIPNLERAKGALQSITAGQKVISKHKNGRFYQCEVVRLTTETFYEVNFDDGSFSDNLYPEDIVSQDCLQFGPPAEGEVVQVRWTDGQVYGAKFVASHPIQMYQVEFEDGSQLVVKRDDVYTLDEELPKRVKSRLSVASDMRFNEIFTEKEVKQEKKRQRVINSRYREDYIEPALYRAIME
Six1-Eya2 blk = blocks human Six1 binding to Eya2; Q15475+O00167; AlphaScreen GST-Six1/His-Eya2 binding, biochemical; stronger effect = lower value; 360,000 compounds, 0.56% hits; activity change, % (no concentration beside the values); AID 651725; in the data active = activity change below about -65%; inconclusive = mostly about -30% to -63%; note: % is set by controls: 0 for no effect and ±100 for the full control effect
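Compounds are tested against tagged Six1 and Eya2 proteins bridged by glutathione donor and nickel acceptor beads; after a one-hour incubation at 37 °C without light, AlphaScreen emission is recorded.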
CtBP-E1A inh = inhibitors of CtBP/E1A interaction; AlphaScreen GST-E1A/His-CtBP binding, 1536-well; stronger effect = lower value; activity change, % (concentration not given with the values); 340,000 compounds, 0.49% hits; AID 651724; in the data active = activity change below about -65%; inconclusive = mostly about -30% to -63%; note: % is set by controls: 0 for no effect and ±100 for the full control effect
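Steps: dispense buffer (Tris pH 8.0, NaCl 300 mM, TCEP 1 mM, BSA, Tween 20); add 5X protein mix (GST-E1A, His-CtBP, 125 nM each); pin 23 nL compound; 2 h at 37 °C, dark; add 5X beads (50 ug/mL); 1 h; read.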
HP1b binding inh = inhibitors of HP1-beta chromodomain binding to methylated histone tails | P83916 | AlphaScreen HP1-beta / biotin-H3K9me3 peptide binding | Potency, µM (highest dose often 114 µM), without a hit: at the highest dose activity change, negative = inhibition, most hits filed as inhibitors | 390,000 compounds, 0.56% hits | AID 540317; note: potency is the fitted concentration of half-maximal effect; nearly all actives have a fitted effect of over 70% in size
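HP1-beta protein (50 nM final) preincubated 30 min at room temperature with biotinylated H3(1-18)K9me3 peptide (50 nM) in PBS pH 7.4, 0.01% Tween-20, then compound added for 30 min. AlphaScreen streptavidin donor/nickel chelate acceptor beads (10 ug/mL final), 30 min dark, luminescence read.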
* marks the source's active call; other numbers are inactive results; ? = inconclusive; . = no result given; [ ] = remark or other dose. Unless noted, calls come from the whole dose curve; as a rule, active = well fitted inhibition curve with a large enough effect; inconclusive = small, poorly fitted or top-dose-only effect; inactive = no such curve, though single readings can be large or run the other way.

SMILES | TDP1 block | BAZ2B block | JMJD2A Tudor inh | Six1-Eya2 blk | CtBP-E1A inh | HP1b binding inh
CCOc1[nH]n(-c2ccccc2)c(=O)c1C=Nc1ccc(Cl)cc1 | -3% | ? | ? | -10 | -13 | -31%
O=C(Nc1ccc(Cl)cc1Cl)c1cc(S(=O)(=O)N2CCN(c3ccccc3F)CC2)ccc1F | 5% | 6% | -11% | . | . | 47%
COc1ccccc1CC(=N)N1C[C@@H]2C(=O)CCC(c3ccccc3)(c3ccccc3)[C@@H]2C1 | 18%[56.1 µM] | . | . | . | . | .
Cc1ccc(NC(=O)COCC(=O)Nc2ccc(C)cc2)cc1 | . | 2% | -14% | 22 | . | 32%
Cc1ccc(S(=O)(=O)NC(=O)Nc2ccc(N(C)C)cc2)cc1 | 16% | 14µM* | 22µM* | ? | ? | 18µM*
CN(C)/C=C1/NC(=S)NC1=O | 2% | -8% | 8.9µM* | 25 | 0 | 89µM*
C=CCCCN(Cc1ccccc1)S(=O)(=O)c1ccccc1Br | 40µM* | 94% | 143% | 28 | 21 | 187%
Cc1cc(/C=N/NC(=O)C(=O)NCc2ccccn2)c(C)n1-c1cccc(Br)c1 | 7% | 50µM* | ? | -14 | -12 | 6%
CCOc1ccc(C2C(=O)N(C3CCCCCC3)CC(=O)N2CCC2=CCCCC2)cc1OC (stereo not drawn) | 8% | -11% | -13% | . | . | 18%
O=C(Nc1nnc(-c2ccco2)o1)c1cccc(N2C(=O)CCC2=O)c1 | -4% | 22µM* | 4.5µM* | -14 | -3 | -8%
O=S(=O)(Nc1cc(Sc2ncn[nH]2)c(O)c2ccccc12)c1ccccc1 | 11% | 28µM* | 3.5µM* | 5 | -20 | 3.5µM*
CSc1ccc(/C=N/NC(=O)c2cc(O)cc(O)c2)cc1 | 1% | -7% | -28% | -26 | 1 | 19%
COc1cccc(C2=Nc3cccc4cccc(c34)N2)c1 | -4% | 40µM* | 50µM* | -17 | -8 | ?
CN(C)c1ccc(NC(=O)CSc2nnc(-c3cccs3)n2Cc2ccco2)cc1 | 10% | 45µM* | 40µM* | ? | ? | ?
COc1ccc(Cl)cc1S(=O)(=O)NC(C)C(=O)NCc1ccc2c(c1)OCO2 (stereo not drawn) | 5% | 3% | 50µM* | 15 | -8 | 8%
O=C(CN(C1CCCCC1)C1CCCCC1)N1CCc2ccccc2C1 | 3% | 45µM* | 6.3µM* | -1 | -3 | -53%
Cc1ccc(NC(=O)c2sc3nc(-c4ccc(F)cc4)cn3c2C)c(C)c1 | 5% | 2% | -16% | . | . | 21%[57 µM]
O=[N+]([O-])c1ccc(O)c(C=Nc2cccc3ccccc23)c1 | 5% | -11% | -21% | -5 | -10 | -11%
Cn1nnnc1Sc1ncnc2scc(-c3cccc([N+](=O)[O-])c3)c12 | . | . | -27% | . | . | .
CC1CCCN(S(=O)(=O)c2ccc(NC(=O)c3nc(SC(C)C)ncc3Cl)cc2)C1 (stereo not drawn) | 0% | ? | -26% | . | . | 6%
CCOC(=O)c1cccc(NC(=O)CCn2nc(C)c3c(C)n(-c4ccccc4)nc3c2=O)c1 | 6% | -12% | -11% | . | . | 11%
Cc1sc2nc3ccc(NCc4ccco4)nn3c(=O)c2c1C | -4% | -7% | -32% | -66* | ? | 73%
O=C(c1cccc(F)c1)N1CCN(C2CCCCC2)CC1 | -7% | 50µM* | 22µM* | 4 | 9 | ?
O=C(CN1C(=O)c2ccccc2C1=O)Nc1ccc(N2CCOCC2)cc1 | 4% | . | -13% | 8 | -4 | 7%
CCN(CCN(C)C)C(=O)c1ccc2c(c1NCCO)C(=O)c1ccccc1C2=O | 10% | 50µM* | -28% | ? | -3 | ?
SMILES | TDP1 block | BAZ2B block | JMJD2A Tudor inh | Six1-Eya2 blk | CtBP-E1A inh | HP1b binding inh
Cc1cc2n(n1)CCCN2C(=O)Nc1ccc(C)c(Cl)c1 | 0% | 2% | 4% | . | . | 29%
O=C(O)c1ccccc1/C=N/N1CCN(C2c3ccccc3-c3ccccc32)CC1 | 2% | -37% | -29% | -9 | -26 | 5%
CCC1=NN(C(=O)c2ccc(Br)cc2)C(O)(c2ccccc2)C1 (stereo not drawn) | 3% | 50µM* | -32% | -7 | 6 | 18%
CC1=NN(c2ccccc2)C(=O)C1c1ccccc1 (stereo not drawn) | 0% | -32% | -34% | 2 | -4 | -5%
Cc1nnc(NC(=O)c2ccc(S(=O)(=O)N3CCCCC3C)cc2)o1 (stereo not drawn) | 4% | 15% | ? | -18 | -30 | 27%
CCc1nc(SCC(=O)Nc2ccc(N(C)C)cc2)n[nH]1 | 8% | -7% | -19% | 3 | -1 | 3%
CS(=O)c1ccccc1-c1nc(-c2cccc(Cl)c2)no1 (stereo not drawn) | -3% | 3% | 35µM* | 5 | 9 | -2%
CCCCc1nn2c(=O)cc(COC(=O)C3CCCCC3)nc2s1 | 6% | 1% | -5% | . | . | 27%
Cc1ccc(NC(=O)CN2CCC(Cc3ccccc3)CC2)cc1S(=O)(=O)N(C)C | . | 40µM* | 18µM* | 0 | -2 | ?
O=[N+]([O-])c1ccc(-c2cnc(SC(c3ccccc3)c3ccccc3)[nH]2)cc1 | 5% | 40µM* | ? | -29 | -20 | ?
CCOC(=O)C(C)N1C(=O)S/C(=C\c2ccc(-c3ccccc3C(=O)O)o2)C1=O (stereo not drawn) | . | 25µM* | 22µM* | ? | . | ?
CC(C)(C)c1ccc(C(=O)Nc2cc(-c3ccccc3)nn2-c2ccccc2)cc1 | -3% | 5% | -9% | . | . | 20%[57 µM]
CC(C)(C)S(=O)(=O)/C(C#N)=C/c1cccn1S(=O)(=O)c1ccccc1 | . | . | . | -12 | -12 | .
COc1ccc(-c2nc3sc(CCNS(=O)(=O)c4c(C)cc(C)cc4C)c(C)n3n2)cc1 | 0% | -18% | -13% | . | . | 26%
c1cncc(N=c2scc(-c3cccc4ccccc34)n2CCCn2ccnc2)c1 | 10% | 10µM* | 35µM* | -24 | -24 | ?
CCOc1ccc2c(c1)[nH]c(=S)n2C | 1% | -15% | 56µM* | 4 | 1 | -34%
O=C(NC(=S)NNC(=O)c1cc2ccccc2cc1O)c1ccco1 | 10% | 7% | 45µM* | -91* | -94* | 1%
O=C(NCc1ccc(F)cc1)C(=O)NCC(c1ccco1)S(=O)(=O)c1cccs1 (stereo not drawn) | 3% | -8% | -1% | . | . | 46%
